Assay outcomes as filed in PubChem BioAssay.
Ba/F3 V617F tox – reduce viability of Ba/F3 cells dependent on JAK2V617F; 1.1% of 220,000 active; inhibition, % at 5.6 µM; Ba/F3 EpoR-JAK2V617F viability, ATP luminescence;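 active = inhibition above the campaign mean plus 3 SD over all tested compounds, cut at about 24% in these data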;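 also: cytokine-independent growth of Ba/F3 cells driven by EpoR plus mutant JAK2; 0% = DMSO-treated cells and 100% = JAK inhibitor I control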
KLF5 inhibitor – inhibitors of KLF5 expression. DLD-1 KLF5 promoter-luciferase reporter, luminescence. inhibition, % at 5 µM. 0.23% of 290,000 active;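 active = inhibition above a per-plate limit of that plate's mean compound inhibition plus 3 SD, cut at about 60% in these data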;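 also: 0% = DMSO wells and 100% = LY294002 at 200 µM; higher means less KLF5 promoter-driven luciferase light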
IEC-6 cytotox – counter-screen for KLF5 inhibitors: cytotoxicity in IEC-6 cells | AID 1825 | 0.78% of 290,000 active | inhibition, % at 5 µM | IEC-6 cytotoxicity, luminescence viability; in the data active = inhibition above about 22%;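 also: 0% = plate median of test compound wells and 100% = cytotoxic reference compound wells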
BaF3 parental – parental Ba/F3 viability inhibition as JAK2V617F counter-screen; CellTiter-Glo ATP luminescence; inhibition, % at 5.6 µM; 1.1% of 220,000 active; AID 1486;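 active = inhibition above a per-campaign cutoff, the mean inhibition of all tested compounds plus 3 SD, cut at about 27% in these data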;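 also: 0% = DMSO wells and 100% = JAK Inhibitor I control wells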
aSyn UTR inh – 5' untranslated region of α-synuclein, MLPCN primary screen | 0.82% of 300,000 active | alpha-synuclein 5'UTR reporter, inhibitor activity | inhibition, % (tested at 7.5 µM); in the data active = inhibition above about 60%; inconclusive = no clear call, values can overlap the other calls;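 also: H4 neuroglioblastoma cells stably carrying SNCA 5'UTR luciferase fusion; 0% = DMSO wells and 100% = positive control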
APP transl inh – APP translation inhibition. inhibition, % at 2 µM. SH-SY5Y APP 5'UTR-luciferase reporter, luminescence. 0.82% of 190,000 active;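 active = inhibition above a set limit, derived from the sample mean plus 3 SD, cut at about 45% in these data; inconclusive = one replicate passes the limit while the other fails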
Active calls of the source: *; ? = inconclusive; / = no result shown; ! = a repeat was not active. The list is not random: actives were taken first. Their share in the collection is about 2.2%.

SMILES	Ba/F3 V617F tox	KLF5 inhibitor	IEC-6 cytotox	BaF3 parental	aSyn UTR inh	APP transl inh
CCCCCN(C(=O)CCC(=O)OCC(=O)N1C(C)CCCC1C)c1c(N)n(CCCC)c(=O)[nH]c1=O (centres undefined)	/	-15	0	/	-1	/
Cc1ccc(Cl)cc1N1CCN(c2cccc[n+]2C)CC1	82*	-10	0	65*	-15	4
C#CC[N+](C)(C)C(C#Cc1ccccc1)CC=C (centres undefined)	26*	10	1	48*	-14	-3
CC(C)(C)C(=O)N1CCc2cc(-c3csc(N)n3)ccc21	-1	-12	-2	-1	66*	-121
COc1ccc(C2/C(=C(/O)c3ccccc3)C(=O)C(=O)N2C)cc1OC (centres undefined)	/	-22	-2	/	-10	/
CCc1ccc(/C=C2\SC(=S)N(CCC(=O)Nc3cc(C)on3)C2=O)cc1	-2	-3	-4	4	69*	3
COc1cccc(C(=O)Nc2ccccc2)c1	3	-44	2	5	-122	-45
CN1\C(=C/C=C/C=C/C=[N+](C)C)C(C)(C)c2ccccc21	38*	-14	-7	33*	36	10
Cc1ccc(Cl)cc1N1CCN(C(=O)CCS(=O)(=O)c2ccc3c(c2)NC(=O)CO3)CC1	/	-10	-2	/	21	/
CC(Oc1ccccc1)C(=O)NNC(=O)c1ccccn1 (centres undefined)	-2	13	19	6	45	-15
CC1C(=O)NN=C1C(=O)N/N=C/c1ccco1 (centres undefined)	5	-14	6	4	15	72*
Cc1cc(N/N=C/c2ccc(F)cc2)nc(-n2nc(C)cc2C)n1	3	-2	8	1	9	/
CCn1c(=S)sc2c(=O)n(CC(=O)Nc3ccc(OC)c(Cl)c3)c(C)nc21	/	-38	1	/	13	/
O=C(Nc1nc(-c2ccccc2)cs1)C1COc2ccccc2O1 (centres undefined)	1	4	2	3	-31	3
CCCN(CCC)CCNC(=O)C1CCN(Cc2nc(-c3ccc(Cl)cc3)oc2C)CC1	7	3	57*	19	-30	16
CCCCn1c(N)c(N(CC(C)C)C(=O)c2ccc(OCc3c(C)noc3C)cc2)c(=O)[nH]c1=O	/	/	/	/	1	/
O=C(O)CC(NC(=O)CCc1ccccc1)c1ccc(Cl)cc1 (centres undefined)	/	8	0	/	11	/
O=C(Nc1ccncc1)c1ccc(-c2ccccc2)cc1	4	-58	-4	32*	-127	-25
O=C(Nc1nc2ccccc2[nH]1)c1ccc([N+](=O)[O-])cc1	5	-87	6	3	-28	-190
COCCN(CC(=O)NC1CCCCC1)C(=O)/C=C/C(=O)c1ccc(OC)cc1O	-3	-7	-8	3	79*	93*
COc1cc(/C=C(\NC(=O)c2cc(OC)c(OC)c(OC)c2)C(=O)NC(C(=O)O)c2ccccc2)cc(OC)c1OC (centres undefined)	/	-18	3	/	-14	/
Cc1nc2ccc(NC(=O)CCC3CCCC3)cc2s1	/	-87	-6	/	-143	/
O=C(NC1CCN(C(=O)c2ccccc2Br)CC1)c1ccccc1	/	-29	4	/	3	/
CCOC(=O)c1ccc(C(=S)N2CCCC2)cc1	/	-32	0	/	-1	/
N#CC1=C2SCN(c3ccccc3)CN2C(=O)CC1c1ccccc1Cl (centres undefined)	2	-13	5	39*	-16	0
SMILES	Ba/F3 V617F tox	KLF5 inhibitor	IEC-6 cytotox	BaF3 parental	aSyn UTR inh	APP transl inh
CC(=NCc1ccco1)c1c(C)[nH]n(-c2nc3ccccc3s2)c1=O	3	-13	-3	6	31	-153
NNC(=O)c1cccc(COc2ccc3c(c2)CCC3)c1	-4	-25	-4	3	71*	-39
CCC1CCCCN1C(=O)CCn1c(=O)oc2ccccc21 (centres undefined)	/	/	/	/	-27	/
CCCCCCCC(=O)Oc1ccc(C(=O)Nc2cc(C)on2)cc1	/	-34	-4	/	-93	/
COc1ccc(NS(=O)(=O)c2ccc(N3CCOCC3)c(NC(=O)c3ccco3)c2)cc1	35*	-12	-5	42*	-6	-11
COc1ccc(NC(=O)CN2CCN(C(=O)N3CCOCC3)CC2)cc1	/	-5	2	/	12	/
OCCNCc1ccc(OCc2ccc(Cl)cc2Cl)cc1	6	-55	10	13	-84	-31
Cc1sc(NC(=O)CCCC(=O)O)c(C(N)=O)c1-c1ccccc1	-1	-25	-2	5	?	49*
COc1cc(/C=C2\SC(=Nc3ccccc3OC)NC2=O)ccc1O	/	16	7	/	-1	/
Cc1ccccc1CC1(CO)CCCN(Cc2c(C)nn(C)c2Cl)C1 (centres undefined)	0	-11	10	80*	-14	9
CC1=NN(c2ccccc2)C(=O)/C1=C\c1cc(C)n(-c2ccccc2)c1C	1	-43	25*	1	-82	-50
O=C(O)CC1(CC(=O)NCc2csc(-c3cccs3)n2)CCCCC1	16	0	16	-7	-6	/
O=C(O)CCSc1nnc(-c2ccc3c(c2)OCO3)o1	-2	2	6	3	67*	19
Cc1ccc(NC2CCCN(C(=O)CSc3ccncc3)C2)cc1C (centres undefined)	/	0	-3	/	-1	/
COc1ccccc1C(=O)Nc1c[nH]c(=O)[nH]c1=O	/	-9	5	/	8	/
CC1(C)Cc2c(cnn2-c2ccc(F)cc2)C(NC(=O)c2ccc(=O)oc2)C1 (centres undefined)	/	-43	-2	/	-12	/
COc1ccc(-c2nsc3c(N4CCCCC4)ncnc23)cc1	-4	-24	2	1	85*	-98
N#CC1=C(N)Oc2cc(N)ccc2C1c1ccccc1Cl (centres undefined)	/	-31	-8	/	-5	/
CC(C)CCNCC(O)CON=C1c2ccccc2-c2ccccc21 (centres undefined)	1	-51	-1	5	86*	-23
CCN1/C(=C/C=C/C=C/C=C/c2sc3ccccc3[n+]2CC)Sc2ccccc21	/	-11	4	/	-39	/
Cc1cc(NC(=O)COC(=O)C2CCC(=O)N2)c([N+](=O)[O-])cc1C (centres undefined)	-4	-43	0	3	9	-6
O=C1c2ccc3c4c(ccc(c24)C(=O)N1c1cccc(O)c1)C(=O)N(c1cccc(O)c1)C3=O	13	0	14	18	68*	/
Nn1cnnc1N/N=C/c1ccc(F)cc1	/	-18	-4	/	-2	/
CCOc1cc(CNCCCN2CCOCC2)cc(Br)c1OCc1ccccc1Cl	11	-14	6	11	96*	-21
Cc1ccc2nc(N=C(N)N)nc(C)c2c1	50*	-19	4	42*	14	-14
O=C(N/N=C/c1cccc(O)c1)c1ccc2c(c1)OCCO2	/	41	8	/	15	/
O=C(CCNC(=O)c1ccc([N+](=O)[O-])cc1)Nc1ccccc1N1CCCCC1	/	/	/	/	-9	/
